Screening data: PubChem, several laboratories
GALR2 blocker: GALR2 antagonists in receptor-expressing cells, primary screen. hit rate 0.39% among 140,000. antagonist mode. Galanin receptor type 2 (Homo sapiens), O43603. inhibition, % at 4 µM; in the data active = inhibition above about 27%;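 also: cells stimulated with galanin 1-16 at roughly its EC80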
Target sequence (O43603 whole entry, looked up): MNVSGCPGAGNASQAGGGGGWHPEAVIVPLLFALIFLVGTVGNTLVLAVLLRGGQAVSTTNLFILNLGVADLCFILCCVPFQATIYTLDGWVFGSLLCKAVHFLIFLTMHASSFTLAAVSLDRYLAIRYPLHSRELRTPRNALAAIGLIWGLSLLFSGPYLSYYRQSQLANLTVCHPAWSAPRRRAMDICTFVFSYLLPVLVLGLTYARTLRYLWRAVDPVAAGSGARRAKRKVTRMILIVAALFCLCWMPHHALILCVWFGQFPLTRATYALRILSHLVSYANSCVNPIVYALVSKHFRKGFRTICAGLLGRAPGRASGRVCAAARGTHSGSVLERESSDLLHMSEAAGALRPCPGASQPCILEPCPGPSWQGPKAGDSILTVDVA
S1P2 blocker: human S1P2 receptor antagonists, primary screen, cell-based; AID 736, 2007; cell-based S1P2 antagonist assay, inhibition at 5 uM; inhibition, % at 5 µM; hit rate 0.21% among 97,000; in the data active = inhibition above about 45%;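 also: CRE beta-lactamase reporter cells expressing human S1P2 stimulated with S1P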
Target sequence (O95136 whole entry, looked up): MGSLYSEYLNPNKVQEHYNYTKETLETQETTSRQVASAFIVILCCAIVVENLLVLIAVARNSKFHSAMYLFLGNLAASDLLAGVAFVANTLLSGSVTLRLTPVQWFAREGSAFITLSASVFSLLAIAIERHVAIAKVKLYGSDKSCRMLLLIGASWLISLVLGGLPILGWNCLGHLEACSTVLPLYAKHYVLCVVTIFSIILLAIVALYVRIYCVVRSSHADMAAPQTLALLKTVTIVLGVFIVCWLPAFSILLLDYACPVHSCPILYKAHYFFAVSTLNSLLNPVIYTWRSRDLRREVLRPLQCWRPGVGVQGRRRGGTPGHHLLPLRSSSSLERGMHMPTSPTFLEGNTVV
MRP resist rev: reversal of MRP1-mediated doxorubicin resistance, primary screen, H69AR cells, doxorubicin co-treatment | H69AR cells + 2 uM doxorubicin, CellTiter-Glo, 72 h | differential viability (reversal), % at 10 µM | hit rate 0.04% among 85,000 | AID 602, 2007;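 active = viability drop by adding the cancer drug above about 55%, with treated viability meeting a 40% cutoff, limit read from the data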;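 also: larger differential means the compound sensitizes cells more to doxorubicin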
S1P2 ag: S1P2 receptor agonists, primary screen, cell-based. Sphingosine 1-phosphate receptor 2 (Homo sapiens), O95136. S1P2-expressing cell line, agonist reporter read-out. activation, % at 4.5 µM. hit rate 0.46% among 97,000; in the data active = activation above about 16%
GALR2 ag: GALR2 receptor agonists, primary screen, cell-based; Galanin receptor type 2 (Homo sapiens), O43603; GALR2-expressing cells, agonist activation read-out; activation, % (test concentration not listed); hit rate 0.48% among 140,000; AID 803, 2007; in the data active = activation above about 5%, passing the limit was not always enough
MRP-1 activ: H69AR viability gain despite doxorubicin, primary screen, MRP-1 activator project, H69AR cells, CellTiter-Glo; viability rescue; viability increase, % at 10 µM; hit rate 0.61% among 140,000;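 active = viability gain under doxorubicin at or above a set limit, the compound median plus 3 SD, cut at about 4.7% in these data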;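 also: MRP-1 overexpressing cells given doxorubicin 25 µM after compound pretreatment; 18-22 h compound pretreatment then 72 h with doxorubicin before readout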
Of the large screens only hits and unclear results are named; the others gave an inactive call. The list is not random: actives were taken first. Their share in the collection is about 1.8%.

COc1ccc(-c2[nH]ncc2-c2cnn(-c3ccccc3)c2)c(O)c1	MRP-1 activ 46 (no result: MRP resist rev)
Cc1ccc(S(=O)(=O)NC(=O)c2cc(C)n(-c3ccccc3)c2C)cc1	none (no result: S1P2 blocker, MRP resist rev, S1P2 ag)
N#Cc1cccc(NC(=S)Nc2ccccc2)c1	none (no result: S1P2 blocker, MRP resist rev, S1P2 ag)
CCNC(=O)NC(=O)C(C)Sc1nc2ccccc2n1CC(C)C (stereo not given)	none
CC1=C(C(=O)Nc2ccc(F)cc2)C(c2ccc(C)o2)C2=C(CC(C)(C)CC2=O)N1 (stereo not given)	S1P2 ag 20.9
CC(C)c1nc(SCC(=O)NCc2ccc3c(c2)OCO3)c2c(=O)n(C)c(=O)n(C)c2n1	none (no result: GALR2 blocker, S1P2 blocker, S1P2 ag, GALR2 ag, MRP-1 activ)
CCN=c1scc(C)n1/N=C/c1ccc(O)c(O)c1O	MRP-1 activ 6.2 (no result: MRP resist rev)
CCn1c(COc2ccc(Cl)cc2)nnc1SCc1ccc(C#N)cc1	none
CCCn1c(=O)n(C)c(=O)c2c3oc(=O)c(NC(=O)c4ccc(F)cc4)cc3[nH]c21	none (no result: GALR2 blocker, S1P2 blocker, S1P2 ag, GALR2 ag, MRP-1 activ)
Cc1ccc2nc3c(cc(C#N)c(=O)n3CC3CCCO3)c(=O)n2c1 (stereo not given)	GALR2 ag 6.8 (no result: S1P2 blocker, S1P2 ag)
Cc1ccc(-n2nnc3c(SCC(=O)N4CCN(c5ccccc5)CC4)ncnc32)cc1	none (no result: MRP-1 activ)
COc1cc(/C=N/NC(=O)c2cc(-c3cccn3C)n[nH]2)cc(OC)c1OC	none (no result: MRP resist rev)
O=C(Nc1ccc(Cl)cc1)c1cccs1	none
CCOC(=O)c1cc2c(=O)n3ccccc3nc2n(Cc2ccccc2Cl)c1=N	none (no result: GALR2 blocker, S1P2 blocker, S1P2 ag, GALR2 ag, MRP-1 activ)
Cc1ccc(CNC(=O)c2oc3ccc(S(=O)(=O)N4CCOCC4)cc3c2C)cc1	S1P2 blocker 50
Cc1ccc(Cn2c(=N)c(C(=O)NCc3ccco3)cc3c(=O)n4ccccc4nc32)cc1	S1P2 ag 24.2, GALR2 ag 6.8
Nc1ccc(O)cc1C(=O)OCC(=O)c1ccc(C2CCCCC2)cc1	GALR2 ag 6.3 (no result: S1P2 blocker, MRP resist rev, S1P2 ag)
C=CCSc1nncn1/N=C/c1ccc(OC)cc1	none
CC1=C(C(=O)OC2CCCCC2)C(c2ccc(C)o2)C2=C(CC(C)(C)CC2=O)N1 (stereo not given)	none
O=C(Nc1cccc([N+](=O)[O-])c1)c1[nH]ncc1Cl	MRP-1 activ 6.1 (no result: S1P2 blocker, MRP resist rev, S1P2 ag)
Cc1ccc(C)c(OCCn2cc(/C=C(\C#N)C(=O)NCc3ccco3)c3ccccc32)c1	none (no result: S1P2 blocker, MRP resist rev, S1P2 ag)
O=C(COC(=O)c1ccccc1C(=O)c1ccccc1)NCCc1ccccc1	GALR2 ag 7.0 (no result: S1P2 blocker, MRP resist rev, S1P2 ag)
COCCn1c(=NC(=O)/C=C/c2ccccc2Cl)sc2cc(NC(C)=O)ccc21	GALR2 ag 6.0 (no result: S1P2 blocker, MRP resist rev, S1P2 ag)
Cn1nnc(NC(=O)COc2ccc(C3CCCCC3)cc2)n1	MRP-1 activ 5.3
C/C(=N\NC(=O)c1cc(-c2ccc(C)s2)[nH]n1)c1ccco1	none (no result: S1P2 blocker, MRP resist rev, S1P2 ag)
COc1ccccc1OCc1csc(NC(=O)c2ccco2)n1	none (no result: S1P2 blocker, S1P2 ag)
O=c1c2c(-c3ccco3)csc2nc(SCc2cn3cccnc3n2)n1-c1ccccc1	S1P2 ag 20
COC(=O)c1scc(C)c1N/N=C(\C)c1cc(F)c(Cl)cc1F	none
COc1ccc(C2CC(c3ccccc3)=NN2C(=O)COC(=O)c2cccnc2Cl)cc1 (stereo not given)	MRP-1 activ 5.4 (no result: S1P2 blocker, MRP resist rev, S1P2 ag)
CCOC(=O)c1ccc(N2C(=O)c3n[nH]c(C)c3C2c2ccc(OC)cc2OC)cc1 (stereo not given)	MRP-1 activ 9.4
O=C(CCNc1n[nH]c(=O)[nH]c1=O)N1CCOCC1	none
CC(C)Cn1c2c(c(O)c(C(=O)Nc3nccs3)c1=O)CCCC2	MRP-1 activ 5.7
O=C1c2cccc3cccc(c23)C(=O)N1c1ccncc1	MRP-1 activ 5.7
COc1ccccc1NC(=O)CN1CCC(n2c(C)nc3cc(F)ccc32)CC1	S1P2 ag 19
CCOC(=O)c1cc2c(=O)n3ccccc3nc2n(Cc2ccco2)c1=NC(=O)c1cccnc1	none
O=C(CN1CCCCCC1)N1c2ccccc2C=Cc2ccccc21	none
O=C1OC(Nc2ccccn2)c2ccccc21 (stereo not given)	MRP-1 activ 32
CCCCOC(=O)Nc1ccc(C(C)C)cc1	MRP-1 activ 6.0
Cc1ccc(C)c(NC(=O)C2=CCN(S(=O)(=O)c3ccc(F)cc3)CC2)c1	none (no result: S1P2 blocker, MRP resist rev, S1P2 ag)
CN(c1ccccc1)c1ccc(/C=C/[N+](=O)[O-])cc1	GALR2 ag 5.5 (no result: S1P2 blocker, MRP resist rev, S1P2 ag)
COc1ccc(CC(=O)Nc2ccc(-c3noc(COc4ccccc4C)n3)cc2)cc1	GALR2 ag 7.8 (no result: S1P2 blocker, S1P2 ag)
CCC1(CC)C(=O)N(C)C(=O)NC1=Nc1ccc(OC)cc1	none
CCOC(=O)Cc1nnc(Nc2cccc(O)c2)c2ccccc12	none
CCOC(=O)/C(=N\Nc1ccc(Cl)cc1)c1csc(Nc2ccccc2)n1	none (no result: MRP resist rev)
CCOc1ccc(Cn2nnc(C(=O)NCCc3ccccc3)c2N)cc1	MRP-1 activ 7.8
COc1cc(SC)ccc1C(=O)NCCOc1ccc(Cl)cc1	MRP-1 activ 6.4 (no result: S1P2 blocker, MRP resist rev, S1P2 ag)
COc1ccc(OC)c(NC(=O)Cc2nn(C)c(=O)c3ccccc23)c1	none
CC1Cc2ccccc2N1C(=O)CSc1nnnn1Cc1ccccc1 (stereo not given)	none (no result: S1P2 blocker, S1P2 ag)
Cc1ccc(S(=O)(=O)NCC(=O)NCc2ccncc2)cc1	none
CCOc1ccc(Cn2nnc(C(=O)NCCc3ccc(Cl)cc3)c2N)cc1	MRP-1 activ 5.1
COc1ccc(/C=N/n2cnnc2SCCO)cc1OC	S1P2 ag 19 (no result: MRP resist rev)
Nc1c(C(=O)NCCN2CCOCC2)c2nc3ccccc3nc2n1CCc1ccccc1F	S1P2 ag 45, GALR2 ag 5.3
CCC(C)NC(=O)c1ccccc1C(=O)NC(C)CC (stereo not given)	S1P2 blocker 58 (no result: MRP resist rev)
Cc1ccc(CNC(=O)C(=O)NCC(c2ccco2)N2CCOCC2)cc1 (stereo not given)	none (no result: S1P2 blocker, MRP resist rev, S1P2 ag)
COc1ccc(OC)c(NC(=O)C2CCCN(S(=O)(=O)c3cccc4nsnc34)C2)c1 (stereo not given)	none
COc1cccc(Cn2nnc(C(=O)NCc3ccc(F)cc3)c2N)c1	MRP-1 activ 4.8
CN1CCN(Cc2nc3ccccc3c(=O)n2Cc2nc(-c3ccc4ccccc4c3)cs2)CC1	GALR2 ag 7.7 (no result: S1P2 blocker, MRP resist rev, S1P2 ag)
NC(=O)CSc1nc2scc(-c3ccco3)c2c(=O)n1-c1ccccc1	none
CC(=O)c1c(C)[nH]c(C(=O)Nc2nc(-c3ccc(Cl)cc3)cs2)c1C	MRP-1 activ 4.8 (no result: S1P2 blocker, MRP resist rev, S1P2 ag)
CCOC(=O)c1ccccc1NC(=O)CSc1nc2ccccc2n1CC(=O)N1CCCC1	S1P2 ag 31.7
Cn1nc(CC(=O)NCc2ccc(C(F)(F)F)cc2)c2ccccc2c1=O	S1P2 blocker 62
O=S(=O)(Nc1ccc2c(c1)nc1n2CCOC1)c1ccc(Cl)cc1	none
COc1ccc(C(c2c[nH]c3ccccc23)c2c[nH]c3ccccc23)cc1O	S1P2 ag 89
CC(C)CCOc1ncnc2c1sc1nc3c(cc12)CSC(C)(C)C3	MRP-1 activ 6.3
COc1ccc(/C=N\N=C2/SC(CC(=O)O)C(=O)N2c2ccc(O)cc2)cc1OC (stereo not given)	none (no result: S1P2 blocker, MRP resist rev, S1P2 ag)
Brc1ccc(-c2nc3ncccn3c2NC2CCCCC2)o1	MRP resist rev 57.9
CCOC(=O)c1nc(S(C)(=O)=O)ncc1Cl	GALR2 blocker 35.7
